Data reported in the supplement of paper PMC8699584.
Values joined by “and” are separate entries in the source; they are usually repeats but may differ in a detail not shown here. Equal entries are not always repeated. Structures can show the parent of a compound that is named as a salt. ± gives the standard deviation of the averaged measurements.

Assays:
[1] = test system: Molm13; experiment: cell viability relative to DMSO control (bortezomib = 0%); higher = less growth inhibition; details: 10 nM; 72 h
Procedure, shortened: (§1)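 In duplicate runs, a library of 679 approved and investigational compounds in 384-well plates received acute myeloid leukemia cells at 1000 cells per well in 50 µL, with each compound at a single 10 nM dose for 72 h. CellTiter-Glo luminescence, read on an EnVision reader, served as the viability measure. Each plate was normalized by linear regression between DMSO-treated cells (100%) and positive-control-treated cells (0%).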

[2] = test system: Mv4-11; experiment: as above; details: 10 nM; 72 h
Procedure, shortened: as §1

Row | Compound | cell viability [1] | cell viability [2]
1 | Nc1ccc(C(=O)Nc2cccc(-c3nc(N4CCOCC4)c4oc5ncccc5c4n3)c2)cn1 | 104% and 101% | 106% and 108%
2 | C#Cc1cccc(Nc2ncnc3cc4c(cc23)OCCOCCOCCO4)c1 [Icotinib Hydrochloride] | 100 ± 4.9% | 105 ± 9.2%
3 | CNC(=O)c1ccc(C)c(-n2c(C)cc(OCc3ccc(F)cc3F)c(Br)c2=O)c1 | 97.9 ± 3.1% | 110 ± 1.8%
4 | CCc1cc2c(=O)c(-c3nc4ccccc4s3)coc2c(CN2CCCCC2)c1O | 129 ± 34% | 123 ± 5.4%
5 | CCc1cncnc1N1CCN(Cc2nc3ccc(C(F)(F)F)cc3[nH]2)CC1 | 106 ± 32% | 116 ± 7.7%
6 | O=C(O)c1cc(O)c2c(c1)[C@@H]([C@H]1c3cc(C(=O)O)cc(O)c3C(=O)c3c(O[C@@H]4O[C@H](CO)[C@@H](O)[C@H](O)[C@H]4O)cccc31)c1cccc(O[C@@H]3O[C@H](CO)[C@@H](O)[C@H](O)[C@H]3O)c1C2=O [Sennoside B] | 101 ± 12% | 91.4 ± 16%
7 | C[C@@H]1O[C@@H](OC[C@H]2O[C@@H](Oc3c(-c4ccc(O)c(O)c4)oc4cc(O)cc(O)c4c3=O)[C@H](O)[C@@H](O)[C@@H]2O)[C@H](O)[C@H](O)[C@H]1O [Rutin] | 103 ± 1.5% | 113.3 ± 0.28%
8 | O=C(O)c1c[nH]c2c(ccc3ccccc32)c1=O | 87 ± 11% | 106 ± 6.8%
9 | O=C(NCCCNc1nc(Nc2cccc(CN3CCOCC3)c2)ncc1C1CC1)C1CCC1 | 86.2 ± 18% | 106 ± 28%
10 | O=C(Nc1ccc2[nH]nc(-c3ccncc3)c2c1)[C@@H]1CCN(CC(=O)N2CCN(c3ccc(-c4ncccn4)cc3)CC2)C1 | 92 ± 12% | 95.8 ± 19%
11 | CN1CCN(CCOc2cc(OC3CCOCC3)c3c(Nc4c(Cl)ccc5c4OCO5)ncnc3c2)CC1 [Saracatinib (AZD0530)] | 98.2 ± 3.5% | 106 ± 6.2%
12 | O=C1NC(=O)[C@@H](c2cn3c4c(cccc24)CCC3)[C@@H]1c1c[nH]c2ccccc12 [Tivantinib (ARQ 197)] | 105 ± 3.9% | 115 ± 11%
13 | O=c1cc(-c2ccccc2)oc2c(O)c(O)ccc12 [7,8-Dihydroxyflavone] | 108 ± 16% | 104 ± 4%
14 | O=c1oc2c(O)c(O)cc3c(=O)oc4c(O)c(O)cc1c4c23 [Ellagic acid] | 92.5 ± 28% | 99.5 ± 11%
15 | COc1cc(-c2cc(-c3cccc(O)c3)cnc2N)cc(OC)c1OC | 99.8 ± 14% | 106 ± 6.8%
16 | COc1ccc(-c2oc3c(CC=C(C)C)c(O)cc(O)c3c(=O)c2O)cc1 [Icaritin] | 117 ± 8.4% | 118 ± 1.5%
17 | CC(C)(C)c1cc(NC(=O)Nc2ccc(-c3cn4c(n3)sc3cc(OCCN5CCOCC5)ccc34)cc2)no1 [Quizartinib (AC220)] | 9.37 ± 9.1% | 3.71 ± 2.9%

Row | Compound | cell viability [1] | cell viability [2]
18 | CNC(=O)c1cc(Oc2ccc(NC(=O)Nc3ccc(Cl)c(C(F)(F)F)c3)c(F)c2)ccn1 [Regorafenib (BAY 73-4506)] | 101 ± 7.3% | 110.3 ± 0.69%
19 | Cc1c(CN2CCN(S(C)(=O)=O)CC2)sc2c(N3CCOCC3)nc(-c3cnc(N)nc3)nc12 | 106 ± 16% | 107 ± 9.6%
20 | C[C@]1(O)C[C@@H](c2nc(-c3ccc4ccc(-c5ccccc5)nc4c3)c3c(N)nccn32)C1 [OSI-906 (Linsitinib)] | 118 ± 12% | 116 ± 12%
21 | CCCCOc1c(C(=O)c2c(F)cc(C)cc2F)c[nH]c2nncc1-2 | 112 ± 1.9% | 107 ± 7%
22 | Cc1c(Cn2c(C)nc3c(C(=O)O)cc(N4CCOCC4)cc32)cccc1C(F)(F)F | 102 ± 5.3% | 110 ± 17%
23 | Cn1sc(=O)n(Cc2ccccc2)c1=O | 90.9 ± 6.1% | 108 ± 21%
24 | COC(=O)[C@]12CCC(C)(C)C[C@H]1[C@H]1C(=O)C=C3[C@@]4(C)C=C(C#N)C(=O)C(C)(C)[C@@H]4CC[C@@]3(C)[C@]1(C)CC2 [Bardoxolone Methyl] | 102 ± 6.8% | 104 ± 1.1%
25 | CN(C)C(=O)c1ccc(S(=O)(=O)c2ccc(NC(=O)[C@@](C)(O)C(F)(F)F)c(Cl)c2)cc1 | 97 ± 12% | 109 ± 7%
26 | CCC[C@H](NC(=O)/C(C#N)=C/c1cccc(Br)n1)c1ccccc1 | 132 ± 32% | 115 ± 11%
27 | Oc1cccc(-c2nc(N3CCOCC3)c3sccc3n2)c1 [PI3-Kinase ? Inhibitor 2] | 108.6 ± 0.5% | 120 ± 22%
28 | Nc1ccn([C@@H]2O[C@H](CO)[C@@H](O)C2(F)F)c(=O)n1 [Gemcitabine] | -0.99 ± 5.6% | -5.76 ± 18%
29 | CC(C)c1cnn2c(NCc3ccccc3)cc(NCCCCCCN)nc12 | 105 ± 20% | 84 ± 18%
30 | CC1(C)OC(=O)C=C[C@]2(C)[C@H]3CC[C@@]4(C)[C@H](c5ccoc5)OC(=O)[C@H]5O[C@]54[C@]3(C)C(=O)C[C@@H]12 [Obacunone] | 108 ± 7.3% | 109 ± 19%
31 | N#CC(=C(/N)Sc1ccccc1N)/C(C#N)=C(\N)Sc1ccccc1N | 99.3 ± 16% | 104 ± 7%
32 | O=Nc1c(-c2c(O)[nH]c3ccccc23)[nH]c2ccccc12 [Indirubin-3'-monoxime] | 88 ± 13% | 80.7 ± 4.5%
33 | Cc1ncc(-c2ccnc(Nc3ccc(S(C)(=O)=O)cc3)n2)n1C(C)C | 102 ± 14% | 122 ± 13%
34 | N#CC1(c2ccc(NC(=O)c3cccnc3NCc3ccncc3)cc2)CCCC1 [Apatinib] | 113 ± 10% | 110 ± 1.5%
